HTT ATP protect = qHTS Multiplex Assay to Identify Dual Action Probes in a Cell Model of Huntington: Cytoprotection (ATP) | PC12 HTT-Q103 induced, cytoprotection, ATP luminescence, 40 h | Potency, µM (series often up to 56.4 µM), most hits filed as activators | actives 0.14% (n = 230,000) | AID 1471, 2008; further: nearly all actives have a fitted effect of over 45% in size
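Compounds were screened for protection of PC12 cells against cell death after tebufenozide induction (100 nM final) of mutant Huntingtin exon 1 (Q103) fused to GFP.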
ALDH1A1 block = qHTS Assay for Inhibitors of Aldehyde Dehydrogenase 1 (ALDH1A1); Aldehyde dehydrogenase 1A1 (Homo sapiens), P00352; Purified ALDH1A1, NADH fluorescence, propionaldehyde substrate; Potency, µM (series often up to 75.3 µM), most hits filed as inhibitors; actives 7.3% (n = 220,000); active means well fitted inhibition curve with a large enough effect, not every such curve was filed as active; inconclusive means small, poorly fitted or top-dose-only effect, or another doubt; inactive means no such curve, though single readings can be large or run the other way
Target sequence (P00352 whole entry, looked up): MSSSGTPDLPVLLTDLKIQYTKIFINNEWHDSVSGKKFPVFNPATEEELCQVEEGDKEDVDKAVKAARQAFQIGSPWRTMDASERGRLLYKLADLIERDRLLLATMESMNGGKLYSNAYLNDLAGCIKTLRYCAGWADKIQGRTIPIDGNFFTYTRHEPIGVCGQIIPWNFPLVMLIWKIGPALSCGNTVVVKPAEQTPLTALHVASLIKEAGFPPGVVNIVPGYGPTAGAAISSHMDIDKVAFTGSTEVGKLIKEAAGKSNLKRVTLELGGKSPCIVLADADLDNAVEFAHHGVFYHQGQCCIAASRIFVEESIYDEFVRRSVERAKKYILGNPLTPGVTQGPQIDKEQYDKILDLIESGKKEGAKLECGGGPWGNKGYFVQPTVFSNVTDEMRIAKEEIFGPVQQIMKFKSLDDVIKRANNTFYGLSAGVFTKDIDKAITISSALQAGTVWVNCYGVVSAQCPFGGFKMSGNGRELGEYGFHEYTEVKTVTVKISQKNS
IMPase cell inh = qHTS Assay for Identifying the Cell-Membrane Permeable IMPase Inhibitors | CHO-M1 cells, IP1 accumulation, HTRF TR-FRET ratio | inhibition (IP1 accumulation), % at 46.1 µM | 120,000 tested, under 10 active; active means well fitted curve in the direction sought with a large enough effect in the signal ratio, not every such curve was filed as active; inconclusive means small, poorly fitted or top-dose-only effect, or a change in a side signal; inactive means no such curve, though single readings can be large or run the other way; the % refers to the signal ratio;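 further: cells stimulated with carbachol in lithium chloride buffer; higher means more IMPase inhibition seen as more IP1 and lower FRET ratio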
Target sequence (P97697 whole entry, looked up): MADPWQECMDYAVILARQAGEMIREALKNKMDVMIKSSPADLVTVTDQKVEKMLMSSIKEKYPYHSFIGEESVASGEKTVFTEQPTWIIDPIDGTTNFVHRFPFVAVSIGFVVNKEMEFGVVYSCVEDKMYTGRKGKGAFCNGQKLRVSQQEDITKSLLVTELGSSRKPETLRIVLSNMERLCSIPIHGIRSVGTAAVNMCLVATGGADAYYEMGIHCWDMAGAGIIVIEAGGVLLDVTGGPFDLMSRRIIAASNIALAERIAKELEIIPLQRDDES
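Cellular IMPase inhibition is scored as a rise in cytosolic IP1, detected by competitive TR-FRET between d2-labelled IP1 and a europium anti-IP1 antibody. M1-expressing CHO cells were stimulated with carbachol for 30 min at 37C, with lithium (50 mM LiCl) present in the buffer.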
IMPase Li inh = qHTS Assay for Identifying the Cell-Membrane Permeable IMPase Inhibitors: Potentiation with Lithium; CHO-M1 cells, IP1 TR-FRET (IP-One), carbachol + lithium; Potency, µM (highest dose often 59.4 µM), hits mostly inhibitors; actives 0.35% (n = 210,000);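 further: IP1 builds up when IMPase is blocked and the TR-FRET signal falls; nearly all actives have a fitted effect of over 50% in size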
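Concentration–response in CHO-M1 cells, lithium-potentiated; 30 min at 37C. IP1 detected by competitive TR-FRET after 10 min lysis at RT. Hill-fitted AC50.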
HPGD block = qHTS Assay for Inhibitors of HPGD (15-Hydroxyprostaglandin Dehydrogenase). 15-hydroxyprostaglandin dehydrogenase [NAD(+)] (Homo sapiens), P15428. purified HPGD, NADH fluorescence kinetic, PGE2 substrate. Potency, µM, hits mostly inhibitors. actives 4.3% (n = 150,000); active means well fitted inhibition curve with a large enough effect, not every such curve was filed as active; inconclusive means small, poorly fitted or top-dose-only effect, or another doubt; inactive means no such curve, though single readings can be large or run the other way
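NADH formation kinetics: reaction with 30 uM PGE2 and 1 mM NAD+ (final), 20 nM enzyme, Tris-HCl pH 8 with Tween 20, after 15 min compound preincubation at room temperature. Fluorescence change, last versus first of five reads.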
HTT aggregate = qHTS Multiplex Assay to Identify Dual Action Probes in a Cell Model of Huntington: Aggregate Formation (GFP). Potency, µM (series often up to 46.1 µM), hits mostly inhibitors. PC12 HttQ103-GFP aggregates, Acumen cytometry, 40 h. AID 1688, 2009. actives 1.1% (n = 220,000); further: nearly all actives have a fitted effect of over 60% in size
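Aggregate formation scored by laser-scanning cytometer (488 excitation, 500–530 emission) in lysed PC12 cells expressing Q103-GFP after 100 nM tebufenozide induction; library tested in dose series, with ATPLite reagent added in the multiplex.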
Numbers stand for hits; i = inactive; ? = inconclusive; nt = not tested or not shown; ! = repeats disagree; [ ] = dose if it differs, or a comment. Shown are actives, neighbours in structure and some others; about 9.4% of the full set was active somewhere. Unless noted, the call rests on the fitted dose curve; in most records, active means well fitted curve in the direction sought with a large enough effect; inconclusive means small, poorly fitted or top-dose-only effect, or another doubt; inactive means no such curve, though single readings can be large; an effect the other way counts as inactive or inconclusive.

SMILES	HTT ATP protect	ALDH1A1 block	IMPase cell inh	IMPase Li inh	HPGD block	HTT aggregate
Cc1ccc(-n2nc(C)c3c2NC(=O)CSC3c2ccc3c(c2)OCO3)cc1 (stereo not given)	i	?	i	i	17.8µM	?
N[C@@H](Cc1cc(O)c(O)cc1O)C(=O)O	i[1.9 µM]	nt	i	nt	nt	nt
Oc1ccccc1O	i	14µM	i	i	18µM	nt
O=C(CCl)Nc1nccs1	i[10 µM]	nt	nt	nt	nt	i[9.22 µM]
CCCCCn1c(N)c(C(=O)NCCN2CCOCC2)c2nc3ccccc3nc21	i[10 µM]	?	i	i	?	?
O=C(CSc1ncnc2c1nnn2-c1ccc(F)cc1)NCC1CCCO1 (stereo not given)	i	i	i	i	?	i[9.22 µM]
O=c1[nH]c(SCc2ccccc2Cl)nc2c1CCCC2	i[1.9 µM]	i	i	i	2µM	i
CCOP(=O)(OCC)O/C(=C/Cl)c1ccc(Cl)cc1Cl	i	nt	nt	nt	nt	i
CN(C)[C@@H]1C(=O)C(C(N)=O)=C(O)[C@]2(O)C(=O)C3=C(O)c4c(O)cccc4[C@](C)(O)[C@H]3C[C@@H]12	i[10 µM]	i[13.5 µM]	nt	i	i	nt
CN1CCN(c2ccc([N+](=O)[O-])c(N3CCCCC3)c2)CC1	?	?	nt	i	nt	i[9.22 µM]
CC(O)CCl (stereo not given)	i	i	nt	i	i	nt
NC(=O)CN1C[C@@H](O)CC1=O	i[1.9 µM]	nt	i	nt	nt	nt
CC(=O)[O-].CC(=O)[O-].O.O.[Cd+2]	i	7.5µM	nt	i	i	nt
O=C1NC(=S)NC(=O)C1C/C=C/c1ccccc1	i	28µM	i	i	10µM	i[9.22 µM]
Cc1c(C(=O)c2cccc3ccccc23)c2cccc3c2n1[C@H](CN1CCOCC1)CO3	i	11.2µM!	i	i	i	nt
C=C(C)CSc1nnc([C@@H](N)Cc2c[nH]c3ccccc23)o1	i[0.074 µM]	15.8µM	i	i	?	i
O=C(c1ccc2c(=O)n(Cc3ccc4c(c3)OCO4)c(=S)[nH]c2c1)N1CCC2(CC1)OCCO2	i	?	i	i	32µM	i
CCOC(=O)C1=C(NC(=S)NC(=O)c2ccccc2)c2ccccc2CC12CCCC2	i[10 µM]	22µM	nt	i	i	i
O=c1ccc2cc(OC3OC(CO)C(O)C(O)C3O)c(O)cc2o1 (stereo not given)	i[1.9 µM]	?	?	10µM	?	nt
O=C1NC(=O)N(CCc2ccc(F)cc2)C(=O)/C1=C/c1ccco1	i	2.51µM	nt	i	nt	i
Cc1cccnc1-n1c(-c2ccco2)nc2ccccc2c1=O	i	28.2µM	i	nt	nt	i
COc1ccc(/C=C2\C(=O)NC(=O)N(Cc3ccccc3)C2=O)c(OC)c1OC	i	10µM	nt	i	nt	?
O=C(O)C[C@H]1OCC=C2CN3CC[C@@]45C6=CC(=O)C(=O)C([N+](=O)[O-])=C6N[C@H]4[C@H]1[C@H]2C[C@@H]35	i[10 µM]	i[13.5 µM]	nt	i	i	nt
COc1ccc(-n2cnc3cc(C(=O)N4CCC5(CC4)OCCO5)ccc32)cc1	i	?	nt	i	nt	i
O=C(O)c1ccccc1O	i	?	nt	i	?	i
SMILES	HTT ATP protect	ALDH1A1 block	IMPase cell inh	IMPase Li inh	HPGD block	HTT aggregate
C=C(Cl)Cl	i	i	nt	i	i	nt
O=c1c2ccccc2nc(-c2ccco2)n1-c1ccccn1	i	i	i	i	i	?
CCCCOCCCn1c(N)c(C(=O)OCCOC)c2nc3ccccc3nc21	i	?	i	i	?	13µM
N#CCCCC[N+]12CN3CN(CN(C3)C1)C2	i[10 µM]	i[13.5 µM]	nt	i	i	nt
O=C1C2CCCN2C(c2cccnc2)N1c1ccc(Cl)c(Cl)c1 (stereo not given)	i	i	i	i	i	i
O=C(O)[C@H]1C2c3ccccc3C(c3ccccc32)[C@@H]1C(=O)NCC1CC1	i[10 µM]	i[13.5 µM]	nt	i	i	nt
C[C@]12CC[C@H](O)C[C@@H]1CC[C@H]1[C@H]2CC[C@]2(C)[C@H](C(=O)CO)CC[C@@H]12	i[1.9 µM]	nt	i	nt	nt	nt
C[C@@]12Cc3cnc(-c4ccccc4)nc3C[C@@H]1CC[C@@H]1[C@H]3CC[C@@](C)(O)[C@]3(C)CC[C@@H]12	i[10 µM]	?	nt	i	i	nt
O=c1[nH]c(=S)[nH]c(O)c1N=Nc1ccc(SC(F)F)cc1	i[10 µM]	20µM	nt	nt	nt	i[9.22 µM]
CC(C)N1C(=O)/C(=C/C=C/c2ccco2)C(=O)N(Cc2ccco2)C1=O	i	22µM	i	i	32µM	?
CC1=C(/C=C/c2ccccc2)CCN(C)C1	i	11.2µM	i	i	i	i
CCCCCCCC(=O)Cl	i	?	nt	i	i	nt
O=C(CCl)NN=C(c1ccccc1)c1ccccc1	i	0.013µM	nt	i	nt	i
CCc1ccccc1NC(=O)CSc1nnc([C@@H](N)Cc2c[nH]c3ccccc23)o1	i	?	i	i	i	i
CCN1C(=O)C(=C/C=C/c2ccco2)C(=O)N(CC)C1=S	i[10 µM]	1.3µM	i	i	11µM	?
NC(Cc1cc(O)c(O)cc1O)C(=O)O (stereo not given)	nt	11µM	nt	i	4.5µM	nt
C=CC(C)=O	i	20µM	nt	i	i	nt
CN1CCCC(C(=O)c2ccccc2)C1 (stereo not given)	i	i	?	i	i	i
CCOc1ccc(N2C(=O)NC(=O)/C(=C\c3ccc(N4CCOCC4)cc3C)C2=O)cc1	i[10 µM]	?	nt	i	nt	i[9.22 µM]
O=c1[nH]c(=S)[nH]c(O)c1N=Nc1ccc(S(=O)(=O)N2CCc3ccccc32)cc1	i	6.31µM	nt	i	nt	?
Cc1nc2cc(C(=O)N3CCC4(CC3)OCCO4)ccc2n1-c1cccc(F)c1	i	25µM	i	i	2.8µM	i[9.22 µM]
Cc1ccc(C(c2nnnn2Cc2ccccc2)N2CC=C(c3ccc(F)cc3)CC2)cc1 (stereo not given)	i	7.9µM	i	i	i	i
CN1CCC[C@@H]1c1cccnc1.O=C(O)c1ccccc1O.O=C([OH2+])c1ccccc1O.O=C([OH2+])c1ccccc1O.O=C([OH2+])c1ccccc1O.[Mn]	i[10 µM]	?	nt	i	?	nt
CC(=O)NNc1ccccc1	i	i	nt	i	i	nt
O=NN(c1ccccc1)c1ccccc1	i	?	nt	i	i	nt
Cc1c(N=Nc2c(O)[nH]c(=S)[nH]c2=O)c(=O)n(-c2ccccc2)n1C	i[10 µM]	22µM	i	i	28µM	i
CCOC(=O)Cc1[nH]nc2c1C(c1ccoc1)C(C#N)=C(N)O2 (stereo not given)	i	?	i	i	i	?
COc1ccc(/C=C2/C(=O)N(Cc3ccco3)C(=O)N(C(C)C)C2=O)cc1	i[10 µM]	4µM	nt	i	22µM	i
CC1=C2[C@@H]3OC(=O)[C@H](C)[C@H]3CC[C@@]2(C)C=CC1=O	i	nt	nt	nt	nt	nt

Compound activity from PubChem.
